# Laboratory results published in PubChem BioAssay.
# Inconclusive results are not listed. Calls of active or inactive are those of the source. Unless noted, no stated cut-off is given here; in the data, active means fluorescence slope change above about 50%; inconclusive means mostly about 31% to 49%; inactive means weaker than that.
# Tests used:
# [1] = biological target: ATP-dependent translocase ABCB1 (Homo sapiens) (UniProt P08183); experiment: MDR1 (ABCB1) efflux transporter inhibition, cell-based (AID 377); settings: MDR1-expressing cells, fluorescent substrate accumulation slope; stronger effect = higher value; concentration not given here
# [2] = hESC survival regulators, cell-based (AID 493140; call rule not given here;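 further: cells exposed to compounds for four days before counting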); settings: human embryonic stem cell survival screen; stronger effect = higher value
# [3] = liver-stage malaria parasite growth inhibition, primary screen, cell-based, HepG2, luciferase luminescence, HepG2 viability (AID 624349; in the data active means parasite load remaining mostly below about 12%, no sharp cut-off; inactive means mostly above about 10%;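 further: 100% = mean of DMSO negative control wells on the same plate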); settings: P. berghei liver stage in HepG2, luciferase luminescence, concentration not given here; parasite load remaining: stronger effect = lower value; viability: measured here: HepG2 viability without parasites
# [4] = kinase inhibitors against Plasmodium liver-stage infection, cell-based, known kinase inhibitor set, luminescence, hepatoma host viability (AID 624392; call rule not given here;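 further: infected cells incubated roughly two days before readout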); settings: Plasmodium liver stage in hepatoma cells, luciferase luminescence, concentration not given here; liver cell % of control: measured here: host liver cell viability; parasite % of control: stronger effect = lower value
# Chain of ATP-dependent translocase ABCB1 (Homo sapiens) (P08183 whole entry, looked up): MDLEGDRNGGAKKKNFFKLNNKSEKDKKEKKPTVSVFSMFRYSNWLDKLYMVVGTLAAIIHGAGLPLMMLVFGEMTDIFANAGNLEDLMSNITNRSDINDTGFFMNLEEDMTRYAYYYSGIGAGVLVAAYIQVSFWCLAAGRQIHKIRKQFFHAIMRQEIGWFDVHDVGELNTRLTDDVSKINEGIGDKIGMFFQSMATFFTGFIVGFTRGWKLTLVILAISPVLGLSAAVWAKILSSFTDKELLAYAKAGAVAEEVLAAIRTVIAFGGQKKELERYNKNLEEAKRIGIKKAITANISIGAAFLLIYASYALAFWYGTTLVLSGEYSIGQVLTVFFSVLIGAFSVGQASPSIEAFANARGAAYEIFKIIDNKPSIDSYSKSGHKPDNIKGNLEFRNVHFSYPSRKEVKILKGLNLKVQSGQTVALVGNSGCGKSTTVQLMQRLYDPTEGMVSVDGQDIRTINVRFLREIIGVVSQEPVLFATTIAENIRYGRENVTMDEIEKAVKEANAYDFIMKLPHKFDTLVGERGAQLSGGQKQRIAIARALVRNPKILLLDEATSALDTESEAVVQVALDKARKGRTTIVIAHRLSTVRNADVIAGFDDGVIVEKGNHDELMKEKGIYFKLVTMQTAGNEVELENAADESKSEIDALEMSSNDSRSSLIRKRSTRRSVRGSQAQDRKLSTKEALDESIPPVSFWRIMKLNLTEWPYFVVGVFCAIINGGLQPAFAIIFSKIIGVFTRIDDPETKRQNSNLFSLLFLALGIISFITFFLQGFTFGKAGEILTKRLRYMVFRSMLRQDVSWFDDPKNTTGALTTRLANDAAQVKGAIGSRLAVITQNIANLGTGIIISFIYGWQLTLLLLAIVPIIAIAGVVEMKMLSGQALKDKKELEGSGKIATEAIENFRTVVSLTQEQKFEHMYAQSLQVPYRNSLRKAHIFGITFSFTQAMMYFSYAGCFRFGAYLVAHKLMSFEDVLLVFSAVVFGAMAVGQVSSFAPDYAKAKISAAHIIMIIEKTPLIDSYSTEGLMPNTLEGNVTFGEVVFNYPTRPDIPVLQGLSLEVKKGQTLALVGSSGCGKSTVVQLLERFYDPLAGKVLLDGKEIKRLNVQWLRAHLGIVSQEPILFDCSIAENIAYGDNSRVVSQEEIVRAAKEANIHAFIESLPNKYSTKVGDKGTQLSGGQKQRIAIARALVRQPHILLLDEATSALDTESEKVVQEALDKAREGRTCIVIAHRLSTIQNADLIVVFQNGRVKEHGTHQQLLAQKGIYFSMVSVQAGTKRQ
smiles,measurement,setting,value
CCC(C(=O)C(C)C(O)C(C)CCc1ccc(C)c(O)c1C(=O)O)[C@H]1O[C@](CC)([C@H]2CCC(O)(CC)[C@H](C)O2)C[C@@H]1C (stereo partly drawn),fluorescence slope change,[1],130% (active)
COC(=O)C1[C@H]2C[C@H]3c4[nH]c5ccccc5c4CCN3C[C@H]2CC[C@@H]1O (stereo partly drawn),fluorescence slope change,[1],78.8% (active)
COc1ccc(C(=O)O[C@H]2CC[C@@]3(C)C4CCC5[C@]6(O)[C@@H](O)[C@H](O)[C@H]7[C@@H](CN8C[C@@H](C)CC[C@H]8[C@@]7(C)O)[C@@H]6C[C@@]53O[C@]42O)cc1OC (stereo partly drawn),fluorescence slope change,[1],2.5% (inactive)
CC1CCC2(OC1)O[C@H]1C[C@H]3[C@@H]4CC[C@H]5C[C@@H](O)CC[C@]5(C)[C@H]4CC(=O)[C@]3(C)[C@H]1[C@@H]2C (stereo partly drawn),fluorescence slope change,[1],74.2% (active)
same,survival,[2],3.25 (inactive)
CC[N+]1(C)C2CCC1CC(OC(=O)[C@H]1CCC(C(=O)OC3CC4CCC(C3)[N+]4(C)CC)(c3ccccc3)c3ccccc31)C2 (stereo partly drawn),fluorescence slope change,[1],92.7% (active)
same,survival,[2],4.5 (inactive)
CN(N=O)C(=O)N[C@@H]1C(O)OC(CO)[C@@H](O)[C@H]1O (stereo partly drawn),fluorescence slope change,[1],25.6% (inactive)
CC[C@H](C)[C@H]1O[C@]2(CC[C@@H]1C)C[C@@H]1C[C@@H](C/C=C(\C)C(O[C@H]3C[C@H](OC)[C@@H](O[C@H]4C[C@H](OC)[C@@H](O)[C@H](C)O4)[C@H](C)O3)[C@@H](C)/C=C/C=C3\CO[C@@H]4[C@H](O)C(C)=C[C@@H](C(=O)O1)[C@]34O)O2 (stereo partly drawn),fluorescence slope change,[1],136% (active)
same,survival,[2],17.6 (inactive)
same,parasite load remaining,[3],93.7% (inactive)
same,viability,[3],89.6%
c1ccc2c(c1)CN1CCCCC1=N2,fluorescence slope change,[1],0.4% (inactive)
C[C@@H]1C(=O)O[C@H]2CC34[C@H]5C[C@@H](C(C)(C)C)C36[C@@H](OC(=O)[C@@H]6O)OC4(C(=O)O5)[C@]21O (stereo partly drawn),fluorescence slope change,[1],57.6% (active)
same,survival,[2],10.1 (inactive)
same,parasite load remaining,[3],79.2% (inactive)
same,viability,[3],79.7%
c1ccc2c3c([nH]c2c1)C1C2CCC(C4CCCNC42)N1CC3 (stereo not drawn),fluorescence slope change,[1],15.6% (inactive)
same,survival,[2],1.58 (inactive)
C=N[C@@H](C(=O)N[C@@H]1C(=O)C2[C@@H](C(=O)O)C(C)(C)S[C@@H]21)c1ccccc1 (stereo partly drawn),fluorescence slope change,[1],10.1% (inactive)
CCCC(=O)Nc1ncnc2c1ncn2[C@@H]1O[C@@H]2COP(=O)(O)O[C@@H]2C1OC(=O)CCC (stereo partly drawn),fluorescence slope change,[1],80% (active)
same,survival,[2],3.33 (inactive)
CC[C@H]1OC(=O)[C@H](C)[C@@H](OC2CC(C)(OC)C(O)C(C)O2)[C@H](C)[C@@H](OC2OC(C)CC(N(C)C)C2O)[C@](C)(O)C[C@@H](C)/C(=N\OCOCCOC)[C@H](C)[C@@H](O)[C@]1(C)O (stereo partly drawn),fluorescence slope change,[1],66.5% (active)
same,survival,[2],6.25 (inactive)
CC1Nc2ccccc2C1NC(=O)c1ccc(Cl)c(S(N)(=O)=O)c1 (stereo not drawn),fluorescence slope change,[1],26.2% (inactive)
COC1CC(O[C@H]2[C@H](C)[C@@H](OC3OC(C)CC(N(C)C)C3O)[C@@H](C)C[C@]3(CO3)C(=O)[C@H](C)[C@@H](O)[C@@H](C)[C@@H](C)OC(=O)[C@@H]2C)OC(C)C1O (stereo partly drawn),fluorescence slope change,[1],96.5% (active)
same,survival,[2],26.4 (inactive)
same,parasite load remaining,[3],84.7% (inactive)
same,viability,[3],90.7%
CC1=C(C(=O)O)N2C(=O)[C@@H](NC(=O)[C@H](N)c3ccc(O)cc3)C2SC1 (stereo partly drawn),fluorescence slope change,[1],66.4% (active)
COc1cc(Br)c(CC2c3cc(OC)c(OC)cc3CCN2C)cc1OC (stereo not drawn),fluorescence slope change,[1],9.4% (inactive)
O=C(O)c1cc2ccccc2c(Cc2cc3ccccc3c(C(=O)O)c2O)c1O (tested in a mixture with another compound),fluorescence slope change,[1],14.8% (inactive)
same,survival,[2],7.75 (inactive)
same,parasite load remaining,[3],58.5% (inactive)
same,viability,[3],76.8%
CCOc1ccc2ccccc2c1C(=O)NC1C(=O)N2C1SC(C)(C)C2C(=O)O (stereo not drawn),fluorescence slope change,[1],71.1% (active)
COc1ccc2cc3n(c(=O)c2c1OC)CCc1cc2c(cc1-3)OCO2,fluorescence slope change,[1],57.9% (active)
NCC[C@H](O)C(=O)NC1CC(N)C(OC2OC(CN)C(O)C(O)C2O)C(O)C1OC1OC(CO)C(O)C(N)C1O (stereo partly drawn),fluorescence slope change,[1],13.3% (inactive)
same,survival,[2],1.75 (inactive)
same,parasite load remaining,[3],68.1% (inactive)
same,viability,[3],76.6%
C=C1C(=O)O[C@H]2C1CC/C(C)=C/CC[C@@]1(C)O[C@H]21 (stereo partly drawn),fluorescence slope change,[1],20.5% (inactive)
CO[C@@H]1[C@@H](OC2OC(C)C(OC3CC(C)(O)C(OC(=O)CC(C)C)C(C)O3)C(N(C)C)C2O)[C@@H](CC=O)C[C@@H](C)[C@@H](O)/C=C/C=C/C[C@@H](C)OC(=O)C[C@H]1OC(C)=O (stereo partly drawn),fluorescence slope change,[1],127% (active)
same,survival,[2],16.8 (inactive)
same,parasite load remaining,[3],90.7% (inactive)
same,viability,[3],92.1%
COc1ccc(CC(N)C(=O)N[C@@H]2C(O)[C@H](n3cnc4c(N(C)C)ncnc43)O[C@@H]2CO)cc1 (stereo partly drawn),fluorescence slope change,[1],10.7% (inactive)
same,survival,[2],0.083 (inactive)
same,parasite load remaining,[3],13.2% (inactive)
same,viability,[3],14.9%
CCCCC/C=C\C\C=C/C=C/C=C/[C@@H](SCC(NC(=O)CCC(N)C(=O)O)C(=O)NCC(=O)O)[C@@H](O)CCCC(=O)O (stereo partly drawn),survival,[2],90.2 (inactive)
C[C@H](CCC(=O)O)[C@H]1CC[C@H]2[C@@H]3C(O)C[C@@H]4CC(O)CC[C@]4(C)[C@H]3CC[C@]12C (stereo partly drawn),fluorescence slope change,[1],167% (active)
CC1(C)S[C@@H]2[C@H](NC(=O)C(NC(=O)N3CCNC3=O)c3ccccc3)C(=O)N2[C@H]1C(=O)O (stereo partly drawn),fluorescence slope change,[1],25.1% (inactive)
CC(C)N1CCN(c2ccc(OC[C@@H]3CO[C@@](Cn4cncn4)(c4ccc(Cl)cc4Cl)O3)cc2)CC1,fluorescence slope change,[1],82.8% (active)
same,survival,[2],7.75 (inactive)
same,parasite load remaining,[3],57.7% (inactive)
same,viability,[3],72.8%
CC1O[C@H](O[C@]2(O[C@H]3CC[C@@]4(C)C(=CC[C@H]5[C@@H]6C[C@H]7[C@H]([C@H](C)[C@H]8CC[C@H](C)CN87)[C@@]6(C)CC[C@@H]54)C3)C[C@@H](O[C@@H]3OC(CO)[C@@H](O)[C@@H](O)C3O)[C@@H](O)C(CO)O2)C(O)[C@@H](O)[C@H]1O (stereo partly drawn),fluorescence slope change,[1],75.1% (active)
same,survival,[2],4.89 (inactive)
same,parasite load remaining,[3],74.2% (inactive)
same,viability,[3],82%
CC1OC(O[C@H]2/C=C/C=C/C=C/C=C/C=C/C=C/C=C/[C@H](C)[C@@H](O)[C@@H](C)[C@H](C)OC(=O)C[C@H](O)C[C@H](O)CC[C@@H](O)[C@H](O)C[C@H](O)C[C@]3(O)C[C@H](O)[C@@H](C(=O)O)[C@H](C2)O3)C(O)C(N)C1O (stereo partly drawn),fluorescence slope change,[1],94.6% (active)
same,survival,[2],10.9 (inactive)
same,parasite load remaining,[3],50.3% (inactive)
same,viability,[3],92.5%
NCC1OC(OC2C(N)CC(N)C(OC3OC(CO)C(O)C(N)C3O)C2O)C(N)CC1O (stereo not drawn),fluorescence slope change,[1],-2% (inactive)
same,survival,[2],1.08 (inactive)
same,parasite load remaining,[3],57.1% (inactive)
same,viability,[3],77.2%
COc1cc2cc(N(C)CCCNC(=O)C3CCCO3)cc(N)c2cc1OC (stereo not drawn),fluorescence slope change,[1],52.5% (active)
CC(=O)Nc1c(I)c(C(=O)NC2[C@H](O)OC(CO)[C@@H](O)[C@H]2O)c(I)c(N(C)C(C)=O)c1I (stereo partly drawn),fluorescence slope change,[1],95.2% (active)
same,survival,[2],16.9 (inactive)
same,parasite load remaining,[3],81% (inactive)
same,viability,[3],75.5%
NCC1OC(OC2C(N)CC(N)C(O)C2O[C@@H]2O[C@H](CO)[C@H](O)C2O)C(N)C(O)C1O (stereo partly drawn),fluorescence slope change,[1],50.5% (active)
same,survival,[2],0.167 (inactive)
COc1ccc2c(c1)c1c3c(c4c5ccccc5n(C)c4c1n2CC(O)CN(C)C)C(=O)NC3=O (stereo not drawn),parasite load remaining,[3],65.8% (inactive)
same,viability,[3],144%
Nc1cccc(-c2c[nH]c3ncc(-c4cccnc4)cc23)c1,liver cell % of control,[4],94.3%
same,parasite % of control,[4],42.1% (inactive)
COc1cc2ncnc(Nc3ccc(OCc4ccccc4)cc3)c2cc1OC,parasite load remaining,[3],51.2% (inactive)
same,viability,[3],119%
O=C(Nc1ccc(-c2csc(Nc3cccc(C(F)(F)F)c3)n2)cc1)c1cccc(C(F)(F)F)c1,liver cell % of control,[4],101%
same,parasite % of control,[4],45.1% (inactive)
Nc1cc(Nc2ccc(S(N)(=O)=O)cc2)ncn1,parasite load remaining,[3],48.4% (inactive)
same,viability,[3],133%
same,liver cell % of control,[4],97.7%
same,parasite % of control,[4],145% (inactive)
O=C(Nc1cccc(-c2csc(Nc3ccccc3)n2)c1)c1cc([N+](=O)[O-])cc(C(F)(F)F)c1,liver cell % of control,[4],92.9%
same,parasite % of control,[4],168% (inactive)
O=C(Nc1ccc(-c2csc(Nc3cccc(C(F)(F)F)c3)n2)cc1)c1ccccc1,liver cell % of control,[4],106%
same,parasite % of control,[4],69.1% (inactive)
c1ccc2c(-c3ccncc3)c[nH]c2c1,parasite load remaining,[3],30.9% (inactive)
same,viability,[3],66.5%
O=C1Nc2ccc(Cl)cc2/C1=C/c1cc(Cl)c(O)c(Cl)c1,parasite load remaining,[3],28.5% (inactive)
same,viability,[3],82.4%
CCN1CCN(Cc2ccc(NC(=O)c3ccc(C)c(NC(=O)c4ccc5n[nH]nc5c4)c3)cc2C(F)(F)F)CC1,liver cell % of control,[4],104%
same,parasite % of control,[4],112% (inactive)
COc1ccc(CNc2nc(NCc3ccc(OC)cc3)c3ncn(C4CCCC4)c3n2)cc1,liver cell % of control,[4],90.6%
same,parasite % of control,[4],265% (inactive)
CC(C)(C)c1ccc(S(=O)(=O)Nc2ccc(-n3ccnc3)cc2)cc1,parasite load remaining,[3],37.4% (inactive)
same,viability,[3],67.1%
C=CC(=O)N1CCCC(Nc2nc(Nc3ccc(N(C)C(=O)CC)cc3C)nc3nc[nH]c23)C1 (stereo not drawn),liver cell % of control,[4],105%
same,parasite % of control,[4],93.2% (inactive)
CC(C)n1cnc2c(Nc3cccc(Cl)c3)nc(NCCCO)nc21,liver cell % of control,[4],90.1%
same,parasite % of control,[4],206% (inactive)
Cn1sc(=O)n(Cc2ccccc2)c1=O,parasite load remaining,[3],33% (inactive)
same,viability,[3],94.4%
Nc1ccccc1CNc1nc(NCCO)nc2c1ncn2CCN1CCOCC1,liver cell % of control,[4],100%
same,parasite % of control,[4],125% (inactive)
CC(C)Oc1cc(C(=O)N2CCC(N3CCCCC3)CC2)ccc1Nc1nnc(Cl)c(Nc2ccccc2S(C)(=O)=O)n1,liver cell % of control,[4],98.2%
same,parasite % of control,[4],81.6% (inactive)
CC(C)n1cnc2c(NCc3ccc(S(N)(=O)=O)cc3)nc(NCc3ccc(S(N)(=O)=O)cc3)nc21,liver cell % of control,[4],102%
same,parasite % of control,[4],108% (inactive)
O=C1NC(=O)C(c2cn(CCCO)c3ncccc23)=C1c1cnccn1,parasite load remaining,[3],39.6% (inactive)
same,viability,[3],97.4%
COc1cc2ncn(-c3cc(OCc4ccc(S(C)(=O)=O)cc4)c(C(N)=O)s3)c2cc1OC,parasite load remaining,[3],30% (inactive)
same,viability,[3],67.4%
Cc1ccc(C(=O)Nc2cccc(C(F)(F)F)c2)cc1NC(=O)c1cnnc2ccccc12,liver cell % of control,[4],104%
same,parasite % of control,[4],44.2% (inactive)
O=C(c1cc2cc(O)ccc2[nH]1)c1cc2cc(O)ccc2[nH]1,parasite load remaining,[3],37.2% (inactive)
same,viability,[3],97.4%
COC1C=CC23c4cc5c(cc4CN(C[C@H]2O)[C@@H]3C1)OCO5 (stereo partly drawn),parasite load remaining,[3],2.19% (inactive)
same,viability,[3],98.9%
O=C1Cc2c([nH]c3ccc([N+](=O)[O-])cc23)-c2ccccc2N1,parasite load remaining,[3],65.2% (inactive)
same,viability,[3],128%
same,liver cell % of control,[4],82.9%
same,parasite % of control,[4],65.2% (inactive)
